This is an account of results in PubChem BioAssay (NCATS).

The test system of one assay is MCC-13. The experiment in a line: qHTS assay to identify novel small-molecules to repurpose for Merkel cell carcinoma treatment (AID 1296009). Also: nearly all actives have a fitted effect of over 60% in size. Also: potency is read from the fitted curve at half-maximal effect. Conditions: MCC and control cell lines, CellTiter-Glo viability, 72 h; series mostly up to 46 µM. In outline: (§1)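 After compound transfer in DMSO, plates were kept 72 hr at 37 degree celsius. Luminescent ATP signal from CellTiter-Glo served as viability measure, normalized against DMSO and no-cell controls.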
On the technique in general: Quantitative high-throughput screening tests each substance at several concentrations.

The next assay relates to MCC-26. Described as above. Particulars: MCC and control cell lines, CellTiter-Glo viability, 72 h; series mostly up to 46 µM. In outline:
as §1
In general terms: ATP-based viability assays read luminescence as a measure of living cells.

A further assay has as its system MKL-1. The assay is described as above. Conditions: MCC and control cell lines, CellTiter-Glo viability, 72 h; series mostly up to 46 µM. In outline: as §1
In a further assay the test system is MKL-2. Described as above. Particulars: MCC and control cell lines, CellTiter-Glo viability, 72 h; series mostly up to 46 µM. In outline:
as §1

A further assay concerns WaGa. Described as above. Conditions: MCC and control cell lines, CellTiter-Glo viability, 72 h; series mostly up to 46 µM. In outline:
as §1

A further assay deals with UISO. The description is as above. Particulars: MCC and control cell lines, CellTiter-Glo viability, 72 h; series mostly up to 46 µM. Summed up: as §1
The test system of the next assay is C33A. The experiment in a line: Primary qHTS to identify gynecologic anti-cancer compounds using libraries of approved drugs and bioactive compounds (AID 1345084). Also: nearly all actives have a fitted effect of over 55% in size. Also: potency is read from the fitted curve at half-maximal effect. Particulars: Gynecologic cancer cell panel viability, ATPlite luminescence, 48 h; series mostly up to 57.5 µM. In outline: (§2)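 Five-point cytotoxicity, 48 h drug exposure at 37 C, 5% CO2, on cells seeded 16 h beforehand. ATP content read by ATPlite luminescence.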

The next assay concerns CASKI. The assay is described as above. Particulars: Gynecologic cancer cell panel viability, ATPlite luminescence, 48 h; series mostly up to 57.5 µM. Summed up: as §2
The next assay has as its system Es-2. Described as above. Particulars: Gynecologic cancer cell panel viability, ATPlite luminescence, 48 h; series mostly up to 57.5 µM. In outline:
as §2

Another assay concerns HeLa. The description is as above. Conditions: Gynecologic cancer cell panel viability, ATPlite luminescence, 48 h; series mostly up to 57.5 µM. Summed up: as §2
For the next assay, the system named is OV90. The description is as above. Particulars: Gynecologic cancer cell panel viability, ATPlite luminescence, 48 h; series mostly up to 57.5 µM. Summed up:
as §2

A further assay concerns PA-1. Described as above. Conditions: Gynecologic cancer cell panel viability, ATPlite luminescence, 48 h; series mostly up to 57.5 µM. In outline: as §2
The next assay deals with Tov112D. The description is as above. Conditions: Gynecologic cancer cell panel viability, ATPlite luminescence, 48 h; series mostly up to 57.5 µM. In outline:
as §2

The next assay has as its system Hek293T. The description is as above. Particulars: Gynecologic cancer cell panel viability, ATPlite luminescence, 48 h, control line for the selectivity index; series mostly up to 57.5 µM. In outline:
as §2

The subject of another assay is JEG-3. The assay is described as above. Conditions: Gynecologic cancer cell panel viability, ATPlite luminescence, 48 h; series mostly up to 57.5 µM. Summed up: as §2
Another assay concerns Tov-21-G. Described as above. Particulars: Gynecologic cancer cell panel viability, ATPlite luminescence, 48 h; series mostly up to 57.5 µM. Summed up:
as §2

The next assay deals with CAOV3. The description is as above. Particulars: Gynecologic cancer cell panel viability, ATPlite luminescence, 48 h; series mostly up to 57.5 µM. Summed up: as §2
A further assay has as its system NIH3T3. The experiment in a line: qHTS assay to identify novel small-molecules to repurpose for Merkel cell carcinoma treatment (AID 1296009). Also: nearly all actives have a fitted effect of over 60% in size. Also: potency is read from the fitted curve at half-maximal effect. Conditions: MCC and control cell lines, CellTiter-Glo viability, 72 h; at 44.8 µM (top of the series) unless noted. Summed up:
as §1

The next assay concerns SKOV3. The experiment in a line: Primary qHTS to identify gynecologic anti-cancer compounds using libraries of approved drugs and bioactive compounds (AID 1345084). Also: nearly all actives have a fitted effect of over 55% in size. Also: potency is read from the fitted curve at half-maximal effect. Conditions: Gynecologic cancer cell panel viability, ATPlite luminescence, 48 h; series mostly up to 57.5 µM. In outline:
as §2

Assay [1] is described as follows: Drug repurposing screens with cells derived from glioblastoma tumor samples (AID 1345199). Also: nearly all actives have a fitted effect of over 40% in size. Particulars: GBM patient neurospheres viability, ATP luminescence, 48 h; Potency: tumour line A unless noted; series mostly up to 45.9 µM. Summed up:
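Four patient lines of CD133+ GBM neurospheres were screened at several concentrations; hits were retested in those lines plus three slower-growing GBM lines, using 48-hour treatment and ATP-based viability.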

“And” between values parts separate entries of the source, which are not always exact repeats. Equal entries are not always repeated. Inconclusive results are not listed. Some structures have more than one record in an assay (separate samples or runs), and their calls can disagree. The source made the active and inactive calls. Calls follow the shape of the dose curve; as a rule, active = well fitted curve in the direction sought with a large enough effect; inconclusive = small, poorly fitted or top-dose-only effect, or another doubt; inactive = no such curve, though single readings can be large; an effect the other way counts as inactive or inconclusive.

Regarding `O=S(=O)(CC1CS1)c1ccc(Oc2ccccc2)cc1` (configuration not stated), the Potency entry with MCC-13 and in the assay with MCC-26 was “inactive” throughout. In addition, the Potency with MKL-1 was 23.5 µM (active); in the assay on MKL-2, 16.6 µM (active); with WaGa, 20.9 µM (active).

Take `O=c1[nH]c2ccc(Cl)cc2c(N[C@@H]2CN3CCC2CC3)c1-c1nc2ccccc2[nH]1`: the Potency in the assay with MCC-13 was 4.18 µM (active); with MCC-26 it was 7.43 µM (active); in the assay on MKL-1, 0.743 µM (active); with MKL-2, 2.64 µM (active); in the assay on UISO, 5.9 µM (active); with WaGa, 1.48 µM (active). Besides, the Potency is 10 µM (active) in the assay on CASKI; 447 nM (active) with Es-2; 3.16 µM (active) with HeLa; 5.01 µM (active) in the assay on OV90; 2.24 µM (active) in the assay with PA-1; 25.1 µM (active) in the assay on Tov112D. Further, in the assay with C33A, the Potency entry was “inactive”.

For the compound `COc1ccc(C(c2ccc(OC)cc2)C(Cl)(Cl)Cl)cc1`, the Potency result with MCC-13, with MCC-26, with C33A, in the assay with Es-2, in the assay on Hek293T and in the assay on JEG-3 was “inactive” each time. For the same compound, the Potency entry in the assay on PA-1, in the assay with Tov-21-G and in the assay with Tov112D was “inactive” throughout.

As for `CCCN(CCC)c1c([N+](=O)[O-])cc(S(N)(=O)=O)cc1[N+](=O)[O-]`, the Potency is 24.3 µM (active) with MCC-13; 24.3 µM (active) in the assay on MKL-1; 21.7 µM (active) with MKL-2; 21.7 µM (active) with UISO; 35.5 µM (active) in the assay on C33A. Also, the Potency entry in the assay on JEG-3 is “inactive”.

For `CCNC(=O)C[C@@H]1N=C(c2ccc(Cl)cc2)c2cc(OC)ccc2-n2c(C)nnc21`, the Potency entry with MCC-13, in the assay on C33A, in the assay on CAOV3, in the assay on CASKI and in the assay with Tov112D was “inactive” in each case. Further, the Potency was 1.66 µM (active) in the assay with MKL-2, 5.9 µM (active) in the assay with WaGa and 0.891 µM (active) in the assay on PA-1.

In the case of `Nc1ccc(Cl)cc1N`, the Potency entry with MCC-13, in the assay with MCC-26, in the assay on UISO, with Es-2, in the assay on HeLa and in the assay with Hek293T was “inactive” each time. Also, the Potency result in the assay on JEG-3, in the assay on PA-1 and with Tov112D was “inactive” in each case.

Regarding `CCNC(=O)CC1N=C(c2ccc(Cl)cc2)c2cc(OC)ccc2-n2c(C)nnc21` (configuration not stated), the Potency result in the assay on MCC-13, with MCC-26, in the assay on MKL-1, in the assay on UISO, in the assay on C33A and with CAOV3 was “inactive” in each case. For the same compound, the Potency entry with CASKI, with Es-2, in the assay on HeLa, in the assay with Hek293T, in the assay with JEG-3 and in the assay with OV90 was “inactive” each time. The Potency result in the assay with PA-1, in the assay with Tov-21-G and in the assay with Tov112D was “inactive” throughout. For the same compound, the compound was classed as inactive in the assay on NIH3T3. The Potency entry in the assay with SKOV3 is “inactive and 15.8 µM (active)”.

Consider `COCC1(CO)C(=O)C2CCN1CC2` (configuration not stated), for which the Potency entry with MCC-13 and in the assay with MCC-26 was “inactive” in each case. Also, the Potency in the assay with MKL-1 was 2.09 µM (active); in the assay with WaGa it was 1.32 µM (active).

Take `CCCN1CCO[C@@H]2c3cc(O)ccc3OC[C@@H]21`: the Potency entry in the assay on MCC-13, with MCC-26, with MKL-1 and with UISO was “inactive” in each case.

As to `O=S(=O)(O)C(F)(F)C(F)(F)C(F)(F)C(F)(F)C(F)(F)C(F)(F)C(F)(F)C(F)(F)F`, the Potency entry in the assay on MCC-13, with MCC-26, in the assay on MKL-1, in the assay with UISO, in the assay with C33A and in the assay with CAOV3 was “inactive” throughout. In addition, the Potency result in the assay with CASKI, in the assay on Es-2, in the assay with HeLa, in the assay on Hek293T, in the assay on JEG-3 and in the assay on OV90 was “inactive” each time. In addition, the Potency entry (in the assay with PA-1; in the assay on SKOV3; in the assay on Tov-21-G; in the assay with Tov112D; in assay [1]) was “inactive” throughout. Moreover, the outcome in the assay with NIH3T3 is “inactive [at 92 µM]”.

`CC(C)(O)C=CC(=O)[C@](C)(O)[C@H]1[C@H](O)C[C@]2(C)[C@@H]3CC=C4[C@@H](C=C(O)C(=O)C4(C)C)[C@]3(C)C(=O)C[C@@]12C`: the Potency in the assay with MCC-13 was 0.264 µM (active); in the assay with MKL-1, 0.0662 µM (active); in the assay with MKL-2, 0.0372 µM (active); in the assay with UISO, 0.166 µM (active); in the assay with WaGa, 0.0935 µM (active).

As for `CC(C)(C)C(O)C(Oc1ccc(Cl)cc1)n1cncn1` (configuration not stated), the Potency result with MCC-13, in the assay with MCC-26, with C33A, in the assay on CASKI, in the assay with Es-2 and in the assay with HeLa was “inactive” each time. Besides, the Potency result in the assay on Hek293T, in the assay with JEG-3, in the assay with PA-1, with SKOV3, with Tov-21-G and with Tov112D was “inactive” each time.

For the compound `COc1ccc(C(=O)c2c(C)n(CCN3CCOCC3)c3cc(I)ccc23)cc1`, the Potency entry in the assay on MCC-13, with MCC-26 and in the assay on WaGa was “inactive” each time. Also, the Potency in the assay with MKL-2 is 1.48 µM (active). For the same compound, in the assay on NIH3T3, the compound was called inactive.

For the compound `C=CC(=O)NCNC(=O)C=C`, the Potency result in the assay with MCC-13, in the assay on MCC-26, with MKL-1, in the assay with UISO, in the assay with C33A and in the assay on CAOV3 was “inactive” each time. Also, the Potency entry in the assay with CASKI, in the assay on Es-2, in the assay with HeLa, in the assay on Hek293T, in the assay on JEG-3 and in the assay with OV90 was “inactive” each time. Also, the Potency result (in the assay on PA-1; in the assay on SKOV3; in the assay on Tov-21-G; with Tov112D; in assay [1]) was “inactive” throughout.
